ChEMBL document CHEMBL4513216, “Probing the Open Global Health Chemical Diversity Library for Multistage-Active Starting Points for Next-Generation Antimalarials” (ACS Infect Dis, 2020)
The whole screen tested about 69,000 compounds, of which about 8,600 (12%) showed an effect of 50% or more. What follows is part of a selection rich in strong results, with near analogues and random picks from the rest.

System: Plasmodium berghei
Experiment: Screen against P. berghei liver stage (PbLuc), transformed with Luciferase, at 10uM
Type: functional, HepG2
Conditions: tested at 10 uM

Q: Which INHIBITION does the source give for `Cc1ccc(C(=O)N2CCC(c3noc(-c4cccnc4)n3)CC2)cn1` here?
A: 42.6%

Q: Which INHIBITION does the source give for `Cc1c(-c2ccccc2)nc2c(c(C)c(C)n2CCN(C)C)c1N` here?
A: -19.4%

Q: `CCN(Cc1cnn(C)c1)C[C@H]1CC[C@@H](Cc2ccc(OC)nc2)O1` was tested. Which INHIBITION did it give?
A: -22.3%

Q: How did the INHIBITION turn out when `O=C(c1ccc(C2CCCO2)s1)N1CCOCC1` (configuration not stated) was run?
A: -48.4%

Q: For `Cc1ccc(NC2(C(=O)NCc3c(C)n[nH]c3C)CCCC2)cc1`, which INHIBITION is on record?
A: 11.6%

Q: `CC(C)n1ccnc1CN1CCCN(C(=O)c2ncccc2O)CC1` was tested. Which INHIBITION did it give?
A: 32.45%

Q: For `Cc1ccccc1CN1CC[C@H]2C[C@H](C(=O)N(C)C)O[C@H]2C1`, which INHIBITION is on record?
A: 19.5%

Q: For `CN(C)c1ncc(-c2ccc(NC(=O)[C@@H]3CCCCN3)cc2)cn1`, which INHIBITION is on record?
A: 1.11%

Q: For `CC(C)C(=O)N1CCC2(CCN2CC2CC2)C1` (configuration not stated), which INHIBITION is on record?
A: 8.85%

Q: For `O=C(Cc1ccc2c(c1)CCO2)N1CCN(c2ccncc2)CC1`, which INHIBITION is on record?
A: 15.3%

Q: With `CC(C)c1nc(CN(C)C(=O)C(O)c2ccc(Cl)cc2)cs1` (configuration not stated) as the compound, how does the INHIBITION read?
A: -15.6%

Q: `COc1ccccc1NC(=O)CCNC(=O)c1ccoc1` was tested. Which INHIBITION did it give?
A: -37.8%

Q: How did the INHIBITION turn out when `CCN(CCn1cccn1)Cc1nc(-c2ccc(F)cc2)oc1C` was run?
A: 62.4%

Q: How did the INHIBITION turn out when `Cc1occc1C(=O)N1CCC[C@]2(C[C@@H](OCc3ccccn3)CO2)C1` was run?
A: 22.9%

Q: With `Cc1noc(C)c1CN1Cc2nccn2CC(CN2CCOCC2)C1` (configuration not stated) as the compound, how does the INHIBITION read?
A: 18.3%

Q: Which INHIBITION does the source give for `CCS(=O)(=O)N1CCC2(CC1)CN(c1cccnc1)C(=O)CO2` here?
A: 45.7%

Q: How did the INHIBITION turn out when `Cc1noc(C)c1CN1CCO[C@H]2CN(Cc3cccnc3)C[C@H]21` was run?
A: 14.6%

Q: How did the INHIBITION turn out when `Cc1nc(N)sc1C(=O)N1Cc2ccccc2OC2(CCOCC2)C1` was run?
A: 61.7%

Q: Which INHIBITION does the source give for `CC(C)c1cc(C2CCN(Cc3cc(F)cc(F)c3)CC2)[nH]n1` here?
A: 49.5%

Q: With `Cc1cc(CNC(=O)NCCCC(=O)N2CCc3ccccc32)no1` as the compound, how does the INHIBITION read?
A: 45.4%

Q: How did the INHIBITION turn out when `CCS(=O)(=O)N1C[C@H]2CN(Cc3ccc(OC)cc3)C(=O)[C@H]2C1` was run?
A: -12.2%

Q: How did the INHIBITION turn out when `Cn1nc(C(=O)N2CCCCCC2)cc1NC(=O)c1ccccc1` was run?
A: 26.4%

Q: For `CCc1nnc(CNC2CCCN(Cc3noc(C4CC4)n3)C2)o1` (configuration not stated), which INHIBITION is on record?
A: -16%

Q: With `Cc1nc(C)c(Cn2ccnc2-c2cc(CN(C)C)cs2)s1` as the compound, how does the INHIBITION read?
A: 30.9%

Q: How did the INHIBITION turn out when `CCOCCNC(=O)c1cccc(Cn2nc(C)cc2C)c1` was run?
A: -89.3%

Q: `CSc1ccc(CNC(c2ccccc2)c2nccn2C)cc1` (configuration not stated) was tested. Which INHIBITION did it give?
A: 79.1%

Q: For `CCOC1CCN(C(=O)Nc2ccc(=O)n(C)c2)CC1`, which INHIBITION is on record?
A: 33%

Q: Which INHIBITION does the source give for `CC1CCN(C(=O)[C@H]2CC[C@@H]3[C@@H](CCN3Cc3nccs3)O2)CC1` here?
A: 39.5%

Q: For `CCO[C@H]1CC[C@H]2[C@H]1OCCN2C(=O)COc1ccccc1`, which INHIBITION is on record?
A: 34.9%

Q: With `Cc1occc1CNC(=O)C1(C)CCCN(C(=O)c2ccccc2)C1` (configuration not stated) as the compound, how does the INHIBITION read?
A: 58.3%

Q: How did the INHIBITION turn out when `Cc1ccc(Oc2ncccc2CNS(=O)(=O)N2CCOCC2)cn1` was run?
A: 70.1%

Q: `CC(Nc1cccc(CN2CCOC2=O)c1)C(=O)NC(=O)NC(C)(C)C` (configuration not stated) was tested. Which INHIBITION did it give?
A: 3.75%

Q: For `N#Cc1ccc(S(=O)(=O)NC(=O)C2CC2)c(C(F)(F)F)c1`, which INHIBITION is on record?
A: 54.9%

Q: How did the INHIBITION turn out when `CC(C)(C)c1n[nH]c(C2CN(CCc3ccncc3)CCO2)n1` (configuration not stated) was run?
A: 57.5%

Q: `COc1ccccc1CN1C(=O)O[C@@H]2CN(S(=O)(=O)N(C)C)C[C@@H]21` was tested. Which INHIBITION did it give?
A: 7.97%

Q: Which INHIBITION does the source give for `CC(NC(=O)NCCCN1CCCC1=O)c1nncn1C` (configuration not stated) here?
A: -7.31%

Q: With `CN1CC[C@@H]2[C@@H](CO[C@H]2CNC(=O)c2nccn2C)C1` as the compound, how does the INHIBITION read?
A: -17.7%

Q: Which INHIBITION does the source give for `Cc1cc(=O)n(CC(=O)NCC2CCCO2)c(-c2ccccc2)n1` (configuration not stated) here?
A: 21%

Q: How did the INHIBITION turn out when `Cc1cnc(-c2nc(O)c3c(n2)CN(C(=O)C2CCCO2)CC3)cn1` (configuration not stated) was run?
A: 9.05%

Q: `O=C(c1ccccn1)N1C[C@H]2CC[C@@H](C1)N(C(=O)CCc1ccsc1)C2` was tested. Which INHIBITION did it give?
A: -16.5%

Q: `CCc1nnc2n1CCN(C(=O)c1cnn(C)c1C1CC1)C2` was tested. Which INHIBITION did it give?
A: 53.9%

Q: For `Cn1cnc2cc(C(=O)N3CCN(CCO)[C@@H]4CS(=O)(=O)C[C@@H]43)ccc21`, which INHIBITION is on record?
A: 73.6%

Q: How did the INHIBITION turn out when `COc1c(CNC2CCc3ccccc32)c(C)nn1C` (configuration not stated) was run?
A: -63.3%

Q: For `CN(C)CC1(O)CCN(C(=O)Cc2ccc3c(c2)CCC3)C1` (configuration not stated), which INHIBITION is on record?
A: 19.5%

Q: With `CCN1CCN(C(=O)c2[nH]c3ccccc3c2Cl)[C@H]2CS(=O)(=O)C[C@H]21` as the compound, how does the INHIBITION read?
A: -9.87%

Q: How did the INHIBITION turn out when `CN(Cc1ccoc1)C(=O)C1CCN(C(=O)C2CCCC2)CC1` was run?
A: 61.1%

Q: Which INHIBITION does the source give for `CN1CCCn2c(nc(CNC(=O)c3ccsc3)cc2=O)C1` here?
A: 35.8%

Q: Which INHIBITION does the source give for `COCc1cccc(CNc2cnn(C(C)(C)C)c(=O)c2Cl)c1` here?
A: 70.6%

Q: `CSCCNC(=O)c1coc(COc2ccc(F)cc2)n1` was tested. Which INHIBITION did it give?
A: 49.5%

Q: For `CCn1cc2c(n1)C(COCC1CC1)CN(c1ccc(C)nn1)C2` (configuration not stated), which INHIBITION is on record?
A: 41%

Q: How did the INHIBITION turn out when `c1ccc(CCc2n[nH]c(CCN3CCCCC3)n2)cc1` was run?
A: 38.5%

Q: `CN(C)CCN1CCOCC2(C1)CN(Cc1nccs1)CCO2` (configuration not stated) was tested. Which INHIBITION did it give?
A: 14.1%
